Screening data (PubChem BioAssay)
Hits are enriched below; roughly 11% of the tested compounds scored in any of these assays.
NS1 function inh – influenza NS1 inhibition; Potency, µM (top dose mostly 46.1 µM), without a hit: top-dose activity, positive = more growth; 270,000 compounds, 0.4% hits; calls by dose curve; further: actives are rising curves; nearly all actives have a fitted effect of over 50% in size
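S. cerevisiae expressing influenza A NS1, grown in glucose, washed, then diluted 1:100 into pH 6.0 -URA galactose medium with 23 nl compound. Growth recovery read as OD600; NS1-free strain serves as control.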
Pf growth 96h – inhibits malaria parasite growth, 96 h. Potency, µM (highest dose often 28.7 µM), inactives show at the highest dose activity change, negative = inhibition, most hits filed as inhibitors. P. falciparum luciferase reporter growth, 96 h. 320,000 compounds, 6.9% hits. AID 504834; further: on the % scale 0 is the no-effect control and ±100 the full control effect
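96 h incubation, 37 C, 5% CO2, of luciferase-reporter P. falciparum-infected RBCs (2% hematocrit, 0.05% parasitemia final) with test compounds; endpoint luminescence.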
Pf growth 48h – inhibits P. falciparum growth in the first generation, 48 h; 310,000 compounds, 5.9% hits; Potency, µM (titrated, usually from 28.7 µM), for the others: at the top dose activity change, negative = inhibition, hits mostly inhibitors; AID 504832; P. falciparum luciferase growth in erythrocytes, 48 h; further: on the % scale 0 is the no-effect control and ±100 the full control effect
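Compounds are pin-transferred into medium, infected erythrocytes (2% hematocrit, 0.1% parasitemia final) are added, and plates sit one parasite generation at 37 C in 5% CO2. Detection reagent is then added and luminescence measured.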
HCV inhibitor – blocks hepatitis C virus | Potency, µM (doses to about 41.8 µM), for the others: top-dose activity change, negative = inhibition, most hits filed as inhibitors | AID 651820 | Huh7.5.1 HCVcc-Cre infection, luciferase reporter, 44 h | 340,000 compounds, 3.4% hits; further: on the % scale 0 is the no-effect control and ±100 the full control effect
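Luciferase read-out (15 sec integration) after a 15 min room-temperature substrate step quantifies HCVcc-Cre infection. Cells, 1,000 per well, had compound added 4 h post-plating, then virus at ~0.5 moi, and were cultured 44 h.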
VACV mCherry inh – vaccinia inhibition (mCherry reporter); Vaccinia virus mCherry reporter infection, fluorescence; Potency, µM (titrated, usually from 36.5 µM), without a hit: top-dose activity change, negative = inhibition, most hits filed as inhibitors; 310,000 compounds, 0.63% hits; AID 720579; calls by dose curve; tested in A549 cells; further: on the % scale 0 is the no-effect control and ±100 the full control effect; nearly all actives have a fitted effect of over 35% in size
Vaccinia Venus – inhibitors of vaccinia virus (Venus reporter); 330,000 compounds, 0.46% hits; Potency, µM (top dose mostly 36.5 µM), without a hit: at the highest dose activity change, negative = inhibition, most hits filed as inhibitors; Vaccinia virus Venus reporter expression, fluorescence; calls by dose curve; tested in A549 cells; further: on the % scale 0 is the no-effect control and ±100 the full control effect; nearly all actives have a fitted effect of over 30% in size
Active calls of the source: *; i = inactive; ? = inconclusive; . = not tested or not shown; [ ] = remark or other dose. Unless noted, the call rests on the fitted dose curve; in most records, active means well fitted inhibition curve with a large enough effect; inconclusive means small, poorly fitted or top-dose-only effect, or another doubt; inactive means no such curve, though single readings can be large or run the other way. Potency means the concentration at half of the fitted maximal effect.

SMILES	NS1 function inh	Pf growth 96h	Pf growth 48h	HCV inhibitor	VACV mCherry inh	Vaccinia Venus
COc1cc([N+](=O)[O-])ccc1NC(=O)N1CCN(c2cc(-c3noc(C)n3)ccc2C)CC1	.	.	.	.	-10.6%	-11.3%
COc1ccccc1NC(=S)NC(=O)c1c(-c2ccccc2Cl)noc1C	?	22.4%	?	?	.	.
COc1ccccc1NC(=O)NC1CCCCCCC1	-6.3%	11.7µM*	-28.0%	-9.4%	-12.8%	-20.6%
CC[N+](CC)(CC#Cc1ccccc1)CC(=O)c1ccc(Cl)cc1	1.8%	?	?	?	-13.4%	-10.7%
Fc1ccc(CNCCc2ccc3c(c2)OCO3)cc1	-4.0%	70.6%	0.9%	6.5%	.	.
CCN(CC(=O)Nc1ccccc1OC)C(=O)c1ccccc1Sc1ccccc1C#N	.	?	?	19.4%	.	.
O=C1CCCc2cc(S(=O)(=O)NCC3CCC(C(=O)NCc4ccc(F)cc4)CC3)ccc2N1 (configuration not stated)	.	.	.	.	-9.9%	-20.3%
O=C(/C=C/c1ccco1)N1CCN(S(=O)(=O)c2ccccc2)CC1	.	.	.	5.0%	.	.
CCOc1ccccc1NC(C)C(=O)NC(=O)NC1CCCCC1 (configuration not stated)	.	13.1µM*	?	-4.1%	.	.
COc1ccc(CNC(=O)Cn2nnc3ccccc3c2=O)cc1	5.7%	86.2%	89.8%	-3.0%	.	.
O=C1CCCN2N=C(SCC(=O)Nc3ccc(Cl)cc3)SC2=N1	-10.7%	10.4µM*	-13.2%	1.7%	-16.9%	-4.8%
COc1ccc(CC(=O)Nc2ncc([N+](=O)[O-])s2)cc1OC	6.9%	77.9%	-3.7%	-0.1%	i	-4.6%
COc1ccc([C@@H](C)NC(=O)c2ccc3oc(C(C)C)nc3c2)cc1	-14.7%	0.657µM*	46.8%	?	.	.
C[C@@H]1CN([C@H](C)CO)C(=O)CCCn2cc(nn2)CO[C@H]1CN(C)C(=O)Nc1ccc2c(c1)OCO2	.	.	.	.	-9.1%	-18.7%
O=C(NCC(c1ccc(F)cc1)N1CCOCC1)c1ccc(-c2ccccc2)cc1 (configuration not stated)	.	.	.	-14.4%	.	.
O=C(NCCc1c[nH]c2ccccc12)c1ccccc1	-7.0%	97.0%	13.1%	-18.0%	-21.9%	-8.5%
Fc1ccc(CN2CCN(c3ncnc4scc(-c5ccc(F)cc5)c34)CC2)cc1	5.9%	?	.	-24.8%	.	.
N#CCC(=O)Nc1ccc(C(=O)NCCc2c[nH]c3ccccc23)cc1	1.6%	7.38µM*	13.1µM*	-28.1%	-6.0%	-3.2%
Cc1ccc(Nc2c3c(nc4ccccc24)CCC3)cc1F	.	.	.	.	10µM*	?
CC(C)OCCCNC(=O)CN1C(=O)c2ccccc2Sc2ncccc21	.	.	.	.	i	-2.0%
COc1ccc(NC(=O)c2cc(-c3ccccn3)nc3c(C)cc(C)cc23)c(C)c1	?	-22.6%	?	?	i	-8.3%
Cc1cc(NC(=O)c2cc(-c3ccncc3)nc3ccccc23)ccc1Br	.	.	.	8.91µM*	?	-18.7%
Cc1noc(C)c1NC(=O)N(C)C[C@@H]1Oc2ccc(NS(=O)(=O)c3c(C)noc3C)cc2C(=O)N([C@H](C)CO)C[C@H]1C	.	.	.	3.16µM*	i	2.2%
CCNC(=S)N=Nc1c(O)n(Cc2ccc(Cl)cc2)c2ccccc12	23.6%	?	?	?	-16.2%	-13.5%
CNC(=S)Nc1ccc(C23CC4CC(CC(C4)C2)C3)cc1	-1.0%	35.6%	3.1%	?	-13.7%	-20.7%
SMILES	NS1 function inh	Pf growth 96h	Pf growth 48h	HCV inhibitor	VACV mCherry inh	Vaccinia Venus
O=C(CCNc1n[nH]c(=O)[nH]c1=O)N1CCCCC1	-0.3%	.	5.1%	13.1%	.	.
COc1ccc(-c2nc(NCCCN(C)C)c3ccccc3n2)cc1	-9.6%	?	?	?	.	.
Cc1ccc(NC(=S)NC(=O)c2c(-c3ccccc3Cl)noc2C)cc1	9.5%	?	10.4µM*	-10.1%	-14.6%	0.8%
CCOc1ncccc1C(=O)Nc1ccc(C)c(S(=O)(=O)N2CCCCCC2)c1	.	?	13.1µM*	14.1µM*	.	.
COc1cccc(-c2noc(CCCC(=O)NC3CCCC3)n2)c1	6.2%	2.33µM*	-5.6%	?	.	.
COc1cc(NC(=O)c2ccnn2C)c(OC)cc1Cl	-9.8%	24.9%	-3.6%	-4.6%	.	.
COc1ccc(Nc2nc(N(C)c3ccccc3)nc(N)c2[N+](=O)[O-])cc1	4.5%	7.9%	-3.5%	?	-15.6%	-4.4%
CN1CCN(c2ccccc2NC(=O)COc2ccc(Br)cc2)CC1	-4.1%	1.85µM*	.	-25.8%	.	.
Cc1cc2c(NCCc3ccccc3)ncnc2s1	-70.5%	-0.9%	13.8%	5.62µM*	-13.8%	-4.5%
COCCn1nnnc1C(c1cccs1)N1CCN(c2cc(C)ccc2C)CC1 (configuration not stated)	-30.8%	?	13.1µM*	5.3%	-11.1%	-27.2%
Cc1cc2c(SCC(=O)NC3CCCCC3)ncnc2s1	9.1%	11.1%	1.8%	3.7%	-8.5%	-2.3%
Cc1ccc(-c2csc3ncnc(N4CCN(c5ccccc5O)CC4)c23)cc1	0.5%	10.4µM*	9.28µM*	?	?	-4.6%
Cc1ccc(NC(=O)COc2ccccc2)cc1S(=O)(=O)N1CCCCC1	.	.	.	.	-2.4%	-13.8%
Cc1ccc(-c2csc(N3CCN(CCCn4c(-c5ccncc5)nc5ccccc54)CC3)n2)cc1	-38.5%	2.62µM*	?	?	10µM*	?
CCOC(=O)c1cc2c(=O)n3ccccc3nc2n(C(C)C)c1=NC(=O)c1ccco1	.	?	-8.1%	-18.2%	-6.9%	-3.1%
O=C(N/N=C/c1c(O)n(-c2ccccc2Cl)c(=O)c2ccccc12)C1COc2ccccc2O1 (configuration not stated)	3.55µM*	?	3.6%	-4.4%	-16.0%	-0.6%
Clc1ccc(Cn2ccc(-c3ccc4c(c3)OCO4)n2)cc1Cl	-35.8%	122.8%	6.6%	25.1µM*	.	.
O=C(Nc1cc(S(=O)(=O)N2CCCCCC2)ccc1OCC(F)(F)F)C1CCC1	4.5%	-15.5%	-19.3%	-2.9%	-23.3%	-22.9%
COc1ccccc1-n1nc(C(=O)O)c2ccccc2c1=O	5.7%	?	1.5%	-4.8%	i	-14.4%
CCOC(=O)C(NCCCCl)c1ccccc1 (configuration not stated)	5.6%	77.1%	.	16.2%	.	-12.6%
CCC(C(=O)Nc1cc(C)cc(C)n1)c1ccccc1 (configuration not stated)	.	.	.	-1.2%	i	-5.9%
